This is part of a sample that, as a whole, favours compounds with a hit. Of some 83,000 tested, about 20% had one in any assay.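 The test compound was applied at a single concentration to cells in 96-well plates for 48 hours, and percent growth was recorded.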 A number with no mark means an inactive call. Active and inactive are the calls of the source. How the source made its calls: active means growth percent below 10; inactive means the rest.

What all share (assay): NCI-60 one-dose screen, 48 h (100 = growth as untreated, 0 = no growth, -100 = all killed)
Common to all, as to settings: 10 µM

The test system of assay [1] is DU-145 prostate.
Assay [2] relates to K-562 leukemia.
In assay [3] the test system is MALME-3M melanoma.
Assay [4] relates to MDA-MB-231 breast.
The subject of assay [5] is SF-268 CNS.
Assay [6] has as its system SF-295 CNS.
In assay [7] the test system is SF-539 CNS.
The subject of assay [8] is UACC-257 melanoma.
Assay [9] relates to M14 melanoma.
In assay [10] the test system is HCT-15 colon.
In assay [11] the test system is HT29 colon.
The test system of assay [12] is SNB-75 CNS.
Assay [13] concerns SNB-19 CNS.
For assay [14], the system named is U251 CNS.
The test system of assay [15] is PC-3 prostate.
Assay [16] concerns SK-MEL-5 melanoma.
Assay [17] relates to UACC-62 melanoma.
The test system of assay [18] is LOX IMVI melanoma.
Assay [19] has as its system SK-MEL-28 melanoma.
The test system of assay [20] is RXF 393 renal.

On to `C(=C\c1nc2ccccc2s1)/c1ccc(N2CCOCC2)s1`, for which the growth in [1] is 92.4%; in assay [2] it was 31.8%; in [3], 103%; in assay [4], 75.5%; in assay [5], 98.2%; in [6], 69%. For the same compound, the growth in [7] is 81.1%; in assay [8], 90.2%; in assay [9], 36.6%; in assay [10] it was 48.3%; in assay [11], 45.1%; in assay [12], 99.6%. The growth is 95.2% in assay [13]; 67.6% in assay [14]; 53.4% in [15]; 61.1% in [16]; 30.8% in [17]; 56.8% in assay [18]. Further, in assay [19], the growth is 113%.

`COC(=O)[C@]12CC[C@@H](C)[C@H](C)[C@@H]1C1=CC[C@@H]3[C@@]4(C)CC(=O)[C@H](O)[C@@](C)(CO)[C@@H]4C(=O)C[C@@]3(C)[C@]1(C)CC2`: the growth was -44.4% (active) in [1]; -69.5% (active) in assay [2]; -35.2% (active) in assay [3]; -34.2% (active) in assay [4]; -41.4% (active) in assay [20]; 4.33% (active) in assay [5]. The growth was -0.778% (active) in [6]; 16.5% in [7]; 7.73% (active) in assay [8]; 10.1% in assay [9]; -25.6% (active) in [11]; -0.588% (active) in [12]. Also, the growth was 16.6% in assay [13]; -43.5% (active) in assay [14]; -22.3% (active) in assay [15]; -80.3% (active) in assay [16]; -57.2% (active) in assay [17]; -77.9% (active) in assay [18]. Further, the growth in assay [19] is 21.8%.

Turning to `CN(C)CCCN1c2ccccc2Sc2ccc(C(F)(F)F)cc21`, the growth in assay [1] is 50.3%; in assay [2] it was -46.2% (active); in assay [3], -80.6% (active); in assay [4], 4.03% (active); in [5] it was 16.8%; in assay [6], -2.18% (active). Further, the growth in [7] is 3.74% (active); in assay [8] it was 6.53% (active); in [9], -84.6% (active); in [10], 17.3%; in assay [11], -8.15% (active); in assay [12], -2.79% (active). Besides, the growth in assay [13] was 35.9%; in [14], 19.5%; in assay [15], 23.3%; in [16] it was -95.4% (active); in assay [17], -52.6% (active); in assay [18], -75.3% (active). In addition, the growth in assay [19] was -64.1% (active).

For `N#CN1CC[C@H](C(=O)Nc2ncc(-c3ccccc3)s2)C1`, the growth in assay [1] is 0.607% (active); in [2] it was 2.31% (active); in [3], -16.4% (active); in [4], 3.84% (active); in assay [20] it was -45% (active); in [5], 0.182% (active). Further, the growth in assay [6] is 18.8%; in [7], -16.9% (active); in assay [8] it was -8.04% (active); in assay [9], -7.98% (active); in assay [11], -35.6% (active); in assay [12] it was -43.8% (active). The growth is 12.4% in [13]; 2.64% (active) in assay [14]; 11.1% in assay [15]; -56% (active) in assay [16]; -37.1% (active) in assay [17]; 4.1% (active) in [18]. In addition, in [19], the growth is 5.29% (active).

For `C=CCOc1ccc2c(c1)CC[C@@H]1[C@@H]2CC[C@]2(C)C(=O)/C(=N/O)C[C@@H]12`, the growth in [1] is 21.8%; in assay [2], 19.5%; in assay [3] it was 74.4%; in assay [4], 9.69% (active); in [20] it was 1.96% (active); in assay [5], 43.8%. For the same compound, the growth is 78.7% in assay [6]; 86.6% in [7]; 76.5% in assay [8]; 61.3% in assay [9]; 2.91% (active) in assay [11]; 18.9% in [12]. Moreover, the growth in [13] is 69.5%; in [14] it was 68.8%; in [15], 42.1%; in assay [16] it was 77.4%; in assay [17] it was 93.5%; in assay [18], 42.3%. The growth in [19] was 106%.

On to `FC(F)(F)c1ccc(-c2nc(-c3nc4cc(Cl)c(Cl)cc4[nH]3)c3ccccn23)cc1`, for which the growth in assay [1] is 58.6%; in assay [2], 79.8%; in assay [3] it was 22.3%; in assay [4] it was 29.6%; in assay [20], 31.7%; in assay [5] it was 44.9%. Besides, the growth is 71.2% in [6]; 32.6% in assay [7]; 93.4% in assay [8]; 79.6% in [9]; 55.9% in assay [11]; -16.1% (active) in assay [12]. Besides, the growth in assay [13] was 84.4%; in [14] it was 47.6%; in assay [15], 48.3%; in assay [16], 53.4%; in assay [17], 71.1%; in assay [18], 62.6%. In addition, the growth in assay [19] is 57.4%.

As for `O=c1[nH]c(=O)n(C2C[C@@H](O)[C@@H](CO)O2)cc1F` (some centres not stated), the growth is 37% in [1]; 9.63% (active) in assay [2]; 52.7% in assay [3]; 62.1% in assay [4]; 24.1% in assay [5]; 8.65% (active) in [6]. Besides, the growth in assay [7] was 5.71% (active); in assay [8] it was 67.8%; in assay [9], -6.77% (active); in assay [10], 39%; in assay [12], 20.3%; in [14], 34.2%. Further, the growth was 44% in assay [15]; -69% (active) in assay [16]; 13.9% in [17]; 14.1% in assay [18]; 37.9% in [19].

Consider `Cc1cc(=O)oc2cc(OCc3cn(CC(O)CO)nn3)ccc12` (configuration not stated), for which the growth in assay [1] was 103%; in assay [2], 96.1%; in assay [3], 109%; in assay [4], 104%; in assay [5], 109%; in [6], 107%. The growth is 95.9% in [7]; 112% in assay [8]; 106% in assay [9]; 105% in assay [10]; 132% in assay [12]; 105% in [13]. In addition, the growth in assay [14] is 100%; in [15], 110%; in [16], 25.5%; in [17], 97.4%; in [18] it was 103%; in assay [19], 128%.

In the case of `CC(=O)OC1Oc2ccccc2-c2oc(=O)c(-c3cc(=O)oc4cc(O)ccc34)cc21` (configuration not stated), the growth in assay [1] was 78.3%; in assay [2] it was 33.2%; in assay [3], 68.9%; in assay [4] it was 86.3%; in assay [5], 97.1%; in assay [6] it was 73.6%. The growth is 89% in assay [7]; 80.1% in assay [8]; 72.1% in assay [9]; 80.8% in assay [10]; 86.9% in assay [11]; 76% in [12]. The growth in assay [14] was 89.6%; in assay [15] it was 75.9%; in assay [16], 80.1%; in [17], 84.9%; in assay [18], 83.8%; in [19] it was 111%.

Source of the values: PubChem BioAssay (NCI).
